# Results: PubChem BioAssay (NCATS)
# Inconclusive results are not listed. A call without a number means that no potency is given here. A number with no mark means an inactive call. The source made the active and inactive calls. Calls follow the shape of the dose curve; as a rule, active = well fitted curve in the direction sought with a large enough effect; inconclusive = small, poorly fitted or top-dose-only effect, or another doubt; inactive = no such curve, though single readings can be large; an effect the other way counts as inactive or inconclusive.
# Test system: UISO
# Assay: qHTS assay to identify novel small-molecules to repurpose for Merkel cell carcinoma treatment (AID 1296009); also: nearly all actives have a fitted effect of over 60% in size
# Conditions: MCC and control cell lines, CellTiter-Glo viability, 72 h; series mostly up to 46 µM
# Outline: (§1)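 Luminescence from CellTiter-Glo, read 10 min after addition at room temperature, reported viability following a 72 hr, 37 degree celsius treatment with NPC or MIPE compounds in titration; values normalized to plate controls.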
# Potency is read from the fitted curve at half-maximal effect.
row,SMILES,Potency
1,CNCCc1ccccn1,inactive
2,CC(=O)NCCCCCC(=O)O,inactive
3,CCCc1ncc(C[n+]2ccccc2C)c(N)n1,inactive
4,CC(C)(C)CC(C)(C)c1ccc(O)c(-n2nc3ccccc3n2)c1,inactive
5,CCN(CC)CCNC(=O)COc1ccc(OC)cc1,inactive
6,COc1cc(C(=O)N2CCCCCCC2)cc(OC)c1OC,inactive
7,CCOC(=O)C(C#N)=C(c1ccccc1)c1ccccc1,inactive
8,Cc1cc(-c2ccccc2)nnc1NCCN1CCOCC1,inactive
9,CC[N+](C)(CC)CCOC(=O)C(O)(c1ccccc1)C1CCCCC1 (centres undefined),inactive
10,C[C@@H](O)[C@H]1C(=O)N2C(C(=O)O)=C(S[C@@H]3CN[C@H](CNS(N)(=O)=O)C3)[C@H](C)[C@H]12,inactive
11,CC(C)(C)NC[C@H](O)COc1nsnc1N1CCOCC1,inactive
12,CC(=O)O[C@H]1C[C@@H]2CC[C@@H]3[C@H](CC[C@@]4(C)[C@H]3C[C@H]([N+]3(C)CCCCC3)[C@@H]4OC(C)=O)[C@@]2(C)C[C@@H]1N1CCCCC1,inactive
13,CCCN(CCC)S(=O)(=O)c1ccc(C(=O)O)cc1,inactive
14,CC(C)(C)NCC(O)COc1cccc2c1C[C@H](O)[C@H](O)C2 (some centres undefined),inactive
15,NC(=O)C1(N2CCCCC2)CCN(CCCC(=O)c2ccc(F)cc2)CC1,inactive
16,CC(=O)Nc1ncc([N+](=O)[O-])s1,inactive
17,FC1(F)C(F)(F)C(F)(F)C2(F)C(F)(F)C(F)(F)C(F)(F)C(F)(F)C2(F)C1(F)F (centres undefined),inactive

# Test system: WaGa
# Assay: as above
# Conditions: MCC and control cell lines, CellTiter-Glo viability, 72 h; series mostly up to 46 µM
# Outline: as §1
SMILES,Potency,"activity change, negative = cytotoxicity"
N#C/C(=C1\SCC(c2ccccc2Cl)S1)n1ccnc1 (centres undefined),inactive,–
COc1ccc(C(=O)c2ccccc2O)c(O)c1,inactive,–
CCC1NC(=O)c2cc(S(N)(=O)=O)c(Cl)cc2N1 (centres undefined),inactive,–
OC1C(O)C(O)C(O)C(O)C1O (centres undefined),inactive,–
OC(C#CCN1CCCC1)(c1ccccc1)c1ccccc1,inactive,–
COc1ccc(C(=O)c2ccccc2)c(O)c1,inactive,–
CCC(Cc1c(I)cc(I)c(N)c1I)C(=O)O (centres undefined),inactive,–
CN(Cc1ccc(C(C)(C)C)cc1)Cc1cccc2ccccc12,inactive,–
COP(=O)(OC)OC(c1ccc(Cl)cc1)P(=O)(OC)OC (centres undefined),inactive,–
Nc1nc(N)c(-c2ccccc2)s1,inactive,–
CO[C@]12C[C@@H](COC(=O)c3cncc(Br)c3)CN(C)[C@@H]1Cc1cn(C)c3cccc2c13,inactive,–
O=C(NCCc1c[nH]c2ccccc12)c1cccnc1,inactive,–
CCN[C@@H]1C[C@H](N)[C@@H](OC2OC(CN)=CCC2N)[C@H](O)[C@H]1O[C@H]1OC[C@](C)(O)[C@H](NC)[C@H]1O (some centres undefined),–,13.3% [at 0.597 µM]
CCOC(=O)c1ccc(N)cc1,inactive,–
CN(C)CCC[C@@]1(c2ccc(F)cc2)OCc2cc(C#N)ccc21,inactive,–
CCCCCCCCCCCCCCCC(=O)O,inactive,–
CCC1Nc2cc(Cl)c(S(N)(=O)=O)cc2S(=O)(=O)N1 (centres undefined),inactive,–
NC(N)=NN=C(/C=C/c1ccc([N+](=O)[O-])o1)/C=C/c1ccc([N+](=O)[O-])o1,0.237 µM (active),–

SMILES,Potency,"activity change, negative = cytotoxicity"
CN1CCN(c2c(F)cc3c(=O)c(C(=O)O)cn4c3c2SCC4)CC1,inactive,–
CNCCc1ccccn1,inactive,–
CC(=O)NCCCCCC(=O)O,inactive,–
CCCc1ncc(C[n+]2ccccc2C)c(N)n1,inactive,–
CC(C)(C)CC(C)(C)c1ccc(O)c(-n2nc3ccccc3n2)c1,inactive,–
CCN(CC)CCNC(=O)COc1ccc(OC)cc1,inactive,–
COc1cc(C(=O)N2CCCCCCC2)cc(OC)c1OC,inactive,–
CCOC(=O)C(C#N)=C(c1ccccc1)c1ccccc1,inactive,–
Cc1cc(-c2ccccc2)nnc1NCCN1CCOCC1,inactive,–
CC[N+](C)(CC)CCOC(=O)C(O)(c1ccccc1)C1CCCCC1 (centres undefined),inactive,–
C[C@@H](O)[C@H]1C(=O)N2C(C(=O)O)=C(S[C@@H]3CN[C@H](CNS(N)(=O)=O)C3)[C@H](C)[C@H]12,inactive,–
CC(C)(C)NC[C@H](O)COc1nsnc1N1CCOCC1,inactive,–
CC(=O)O[C@H]1C[C@@H]2CC[C@@H]3[C@H](CC[C@@]4(C)[C@H]3C[C@H]([N+]3(C)CCCCC3)[C@@H]4OC(C)=O)[C@@]2(C)C[C@@H]1N1CCCCC1,inactive,–
CCCN(CCC)S(=O)(=O)c1ccc(C(=O)O)cc1,inactive,–
CC(C)(C)NCC(O)COc1cccc2c1C[C@H](O)[C@H](O)C2 (some centres undefined),inactive,–
NC(=O)C1(N2CCCCC2)CCN(CCCC(=O)c2ccc(F)cc2)CC1,inactive,–
CC(=O)Nc1ncc([N+](=O)[O-])s1,inactive,–
FC1(F)C(F)(F)C(F)(F)C2(F)C(F)(F)C(F)(F)C(F)(F)C(F)(F)C2(F)C1(F)F (centres undefined),inactive,–

# Test system: C33A
# Assay: Primary qHTS to identify gynecologic anti-cancer compounds using libraries of approved drugs and bioactive compounds (AID 1345084); also: nearly all actives have a fitted effect of over 55% in size
# Conditions: Gynecologic cancer cell panel viability, ATPlite luminescence, 48 h; series mostly up to 57.5 µM
# Outline: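 Cytotoxicity screen measuring ATP content by luciferase luminescence. Each compound is applied at five concentrations for 48 h at 37 C with 5% CO2.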
SMILES,Potency,"activity change, negative = cytotoxicity"
N#C/C(=C1\SCC(c2ccccc2Cl)S1)n1ccnc1 (centres undefined),inactive,–
COc1ccc(C(=O)c2ccccc2O)c(O)c1,inactive,–
CCC1NC(=O)c2cc(S(N)(=O)=O)c(Cl)cc2N1 (centres undefined),inactive,–
OC1C(O)C(O)C(O)C(O)C1O (centres undefined),inactive,–
OC(C#CCN1CCCC1)(c1ccccc1)c1ccccc1,inactive,–
COc1ccc(C(=O)c2ccccc2)c(O)c1,inactive,–
CCC(Cc1c(I)cc(I)c(N)c1I)C(=O)O (centres undefined),inactive,–
CN(Cc1ccc(C(C)(C)C)cc1)Cc1cccc2ccccc12,inactive,–
COP(=O)(OC)OC(c1ccc(Cl)cc1)P(=O)(OC)OC (centres undefined),inactive,–
Nc1nc(N)c(-c2ccccc2)s1,inactive,–
CO[C@]12C[C@@H](COC(=O)c3cncc(Br)c3)CN(C)[C@@H]1Cc1cn(C)c3cccc2c13,inactive,–
O=C(NCCc1c[nH]c2ccccc12)c1cccnc1,inactive,–
CCN[C@@H]1C[C@H](N)[C@@H](OC2OC(CN)=CCC2N)[C@H](O)[C@H]1O[C@H]1OC[C@](C)(O)[C@H](NC)[C@H]1O (some centres undefined),–,4.69% [at 0.462 µM]
CCOC(=O)c1ccc(N)cc1,inactive,–
CN(C)CCC[C@@]1(c2ccc(F)cc2)OCc2cc(C#N)ccc21,inactive,–
CCCCCCCCCCCCCCCC(=O)O,inactive,–
CCC1Nc2cc(Cl)c(S(N)(=O)=O)cc2S(=O)(=O)N1 (centres undefined),inactive,–
NC(N)=NN=C(/C=C/c1ccc([N+](=O)[O-])o1)/C=C/c1ccc([N+](=O)[O-])o1,12.6 µM (active),–

SMILES,Potency,"activity change, negative = cytotoxicity"
CN1CCN(c2c(F)cc3c(=O)c(C(=O)O)cn4c3c2SCC4)CC1,inactive,–
CNCCc1ccccn1,inactive,–
CC(=O)NCCCCCC(=O)O,inactive,–
CCCc1ncc(C[n+]2ccccc2C)c(N)n1,inactive,–
CC(C)(C)CC(C)(C)c1ccc(O)c(-n2nc3ccccc3n2)c1,inactive,–
CCN(CC)CCNC(=O)COc1ccc(OC)cc1,inactive,–
COc1cc(C(=O)N2CCCCCCC2)cc(OC)c1OC,inactive,–
CCOC(=O)C(C#N)=C(c1ccccc1)c1ccccc1,inactive,–
Cc1cc(-c2ccccc2)nnc1NCCN1CCOCC1,inactive,–
CC[N+](C)(CC)CCOC(=O)C(O)(c1ccccc1)C1CCCCC1 (centres undefined),inactive,–
C[C@@H](O)[C@H]1C(=O)N2C(C(=O)O)=C(S[C@@H]3CN[C@H](CNS(N)(=O)=O)C3)[C@H](C)[C@H]12,inactive,–
CC(C)(C)NC[C@H](O)COc1nsnc1N1CCOCC1,inactive,–
CC(=O)O[C@H]1C[C@@H]2CC[C@@H]3[C@H](CC[C@@]4(C)[C@H]3C[C@H]([N+]3(C)CCCCC3)[C@@H]4OC(C)=O)[C@@]2(C)C[C@@H]1N1CCCCC1,inactive,–
CCCN(CCC)S(=O)(=O)c1ccc(C(=O)O)cc1,inactive,–
CC(C)(C)NCC(O)COc1cccc2c1C[C@H](O)[C@H](O)C2 (some centres undefined),inactive,–
NC(=O)C1(N2CCCCC2)CCN(CCCC(=O)c2ccc(F)cc2)CC1,inactive,–
CC(=O)Nc1ncc([N+](=O)[O-])s1,inactive,–
FC1(F)C(F)(F)C(F)(F)C2(F)C(F)(F)C(F)(F)C(F)(F)C(F)(F)C2(F)C1(F)F (centres undefined),inactive,–
